Rows were chosen to be rich in hits. Some 4% of all compounds tested hit in one or more screens of this group.
Mtb UGM inh – M. tuberculosis UGM enzyme inhibitors, primary screen, biochemical, fluorescence polarization, single point; UDP-galactopyranose mutase (Mycobacterium tuberculosis (strain ATCC 25618 / H37Rv)), …; purified UGM, fluorescence polarization probe displacement; inhibition, % at 10 µM; hit rate 0.06% among 320,000; in the data active means inhibition above about 10%, passing the limit was not always enough; inconclusive means no clear call, values can overlap the other calls
Target sequence (P9WIQ1 whole entry, looked up): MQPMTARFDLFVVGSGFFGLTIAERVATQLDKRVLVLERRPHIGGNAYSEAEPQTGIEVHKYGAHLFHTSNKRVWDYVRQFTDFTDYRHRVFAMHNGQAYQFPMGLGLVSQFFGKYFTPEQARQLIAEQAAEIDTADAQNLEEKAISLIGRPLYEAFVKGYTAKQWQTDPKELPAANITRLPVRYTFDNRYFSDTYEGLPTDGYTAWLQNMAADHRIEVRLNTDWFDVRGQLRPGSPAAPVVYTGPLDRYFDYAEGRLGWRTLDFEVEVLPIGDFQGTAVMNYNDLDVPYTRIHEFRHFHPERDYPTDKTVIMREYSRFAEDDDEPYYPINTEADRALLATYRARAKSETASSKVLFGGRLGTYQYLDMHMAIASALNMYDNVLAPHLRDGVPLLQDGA
RecA intein inh – Mtb RecA intein splicing inhibitors, primary screen, biochemical, fluorescence, HTS. Protein RecA (Mycobacterium tuberculosis (strain ATCC 25618 / H37Rv)), P9WHJ3. cell-free RecA intein splicing. inhibition, % (test concentration not listed). hit rate 0.75% among 290,000. AID 2221, 2009; in the data active means inhibition above about 30%; inconclusive means no clear call, values can overlap the other calls
Mtb FBA inh – Mtb FBA enzyme inhibitors, primary screen, biochemical, fluorescence, strain H37Rv; inhibition, % at 1 µM; purified M. tuberculosis FBA, fluorescence read-out; AID 588726, 2011; hit rate 2.3% among 360,000; in the data active means inhibition above about 27%
GDH-TPI counter – GDH-TPI coupling enzyme inhibitors, primary screen, artefact control for M. tuberculosis FBA inhibitor project, biochemical, absorbance, full deck. GDH-TPI coupled enzyme counterscreen, NADH absorbance. inhibition, % at 4.8 µM. hit rate 1.2% among 360,000. AID 588335, 2011; in the data active means inhibition above about 30%
Rv3671c protease – Rv3671c serine protease inhibitors, primary screen, biochemical, fluorescence polarization, M. tuberculosis H37Rv. inhibition, % at 5.96 µM. P9WHR9. hit rate 0.048% among 320,000; in the data active means inhibition above about 38%;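 further: extracellular domain of Rv3671c used as enzyme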
Mtb betalactam – beta-lactam sensitization of Mtb H37Rv, H37Rv; inhibition, % at 25 µM; M. tuberculosis H37Rv growth with meropenem, percent inhibition; hit rate 0.27% among 330,000; call rule not given here;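 further: growth measured after seven days incubation then overnight dye step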
Of the large screens only hits and unclear results are named; the others gave an inactive call.

Cc1cc(C(=O)c2ccc(Cl)cc2)c(NC(=O)CCl)s1	RecA intein inh 33
CC(=O)N1CC23C=CC(CC2CC12CCCCCC2)O3 (stereo unspecified)	none
O=C(N/N=C/c1cccnc1)/C(=C\c1cccs1)NC(=O)c1ccccc1	GDH-TPI counter 46.7
CC1(C)CC(NC(=O)c2coc(=O)c(Br)c2)CC(C)(C)N1	Mtb FBA inh 60
CC1=C(C#N)C(c2ccc(O)cc2)C2=C(CCCC2=O)N1 (stereo unspecified)	none
CC(=O)c1sc2nc(-c3cccs3)ccc2c1N	none
COc1ccc(NC(=O)CCCN2C(=O)CN(C)C2=O)cc1Cl	none (no result: RecA intein inh)
COc1ccc([N+](=O)[O-])cc1-c1[nH]c(-c2ccc(C(=O)O)cc2)nc1-c1ccccc1	GDH-TPI counter 37
CN(C)c1ccc(/C=C2\CCC/C(=C\c3ccccc3)C2=O)cc1	none
CNc1cncc(-c2cnn(CC(C)C)c2)n1	Mtb FBA inh active (no result: Mtb UGM inh, RecA intein inh, Rv3671c protease, Mtb betalactam)
O=C(Nc1ccc2c(c1)OCCO2)c1ccc(Br)c(S(=O)(=O)N2CCOCC2)c1	GDH-TPI counter 36 (no result: Mtb UGM inh, RecA intein inh, Rv3671c protease, Mtb betalactam)
CCCNC(=O)C1(C)CCCN(C(=O)c2cc(C)nn2C(C)(C)C)C1 (stereo unspecified)	none (no result: Mtb UGM inh, RecA intein inh, Rv3671c protease, Mtb betalactam)
O=C(COC(=O)c1cc(=O)[nH]c2ccccc12)NC1CCCC1	none
COc1ccc2cc(/C(C)=N/NC(=O)C3CC3)ccc2c1	Mtb FBA inh active
COc1ccccc1C(=O)N/C(=C/c1ccc2c(c1)OCO2)C(=O)Nc1ccc(C(=O)O)cc1	none
CS(=O)(=O)c1sc2nc(-c3cccs3)cc(-c3ccccc3)c2c1N	GDH-TPI counter 31.4
CN(C)CCn1c2c(c(SCC(=O)Nc3ccc4c(c3)OCCO4)nc1=O)CCCC2	none
COCCN1C(=O)C(=O)/C(=C(/O)c2cccc(OC)c2)C1c1ccco1 (stereo unspecified)	GDH-TPI counter 35
CCOC(=O)c1c(C)n(S(=O)(=O)c2ccc(C)cc2)c2ccc(O)c(C(=O)O)c12	none (no result: RecA intein inh)
COc1ccc(C(=O)OCC(=O)NC2CCCCCC2)cc1OC	none (no result: RecA intein inh)
CCN(C)c1ccc(/C=N\n2nnnc2N)cc1	Mtb FBA inh 28, Mtb betalactam inconclusive
COc1ccccc1CCC(=O)Nc1ccc2c(c1)c(=O)n(C)n2-c1cccs1	none (no result: Mtb UGM inh, RecA intein inh, Rv3671c protease, Mtb betalactam)
O=C1/C(=C/c2ccc(C(=O)O)cc2)CCC/C1=C\c1ccc(C(=O)O)cc1	GDH-TPI counter 33
CCc1nc2ccc(C(=O)Nc3ccc4c(c3)OCC(=O)N4)cn2c1N(C)Cc1nccn1C	none (no result: Mtb UGM inh, RecA intein inh, Rv3671c protease, Mtb betalactam)
CC(NC(=O)Cn1cccc1C(=O)c1ccccc1)c1ccc2c(c1)OCCO2 (stereo unspecified)	none
Cc1ccc(-n2nc3c(c2NC(=O)c2ccc4c(c2)OCO4)CS(=O)(=O)C3)c(C)c1	none
COc1ccc(/C=C(/C#N)C(=O)Nc2ccc(C)cc2C)cc1C(=O)O	GDH-TPI counter 54
CC(=O)NCCNc1nc2cc(-c3cnn(CCC(C)C)c3)sc2c(=O)n1C	none (no result: Mtb UGM inh, RecA intein inh, Rv3671c protease, Mtb betalactam)
Nc1c(-c2ccc(Cl)cc2)cnn1-c1cc(C(F)(F)F)cc(C(F)(F)F)c1	Mtb FBA inh active
Cn1c(Cc2cccs2)nnc1SCC(=O)Nc1ccc(C(N)=O)cc1	none
O=[N+]([O-])c1ccc(-c2nc(Cl)c3c(n2)CCCC3)o1	GDH-TPI counter 32 (no result: Mtb UGM inh, RecA intein inh, Rv3671c protease, Mtb betalactam)
CC(C)CC(=O)/C(=C\c1ccc(Cl)cc1Cl)n1cncn1	RecA intein inh 44 (no result: Mtb UGM inh, Rv3671c protease, Mtb betalactam)
COc1ccc(-c2ccc(C(=O)NCc3ccccc3)c3occc23)c(C)c1	none (no result: Mtb UGM inh, RecA intein inh, Rv3671c protease, Mtb betalactam)
CCC(C)C(CO)NCCCn1cnc2c(OC)ncnc21 (stereo unspecified)	none (no result: Mtb UGM inh, RecA intein inh, Rv3671c protease, Mtb betalactam)
CC(/C=C/c1ccc2c(c1)OCO2)=N/NC(=O)c1ccc(C)nc1	GDH-TPI counter 36
NC(COCc1ccccc1)c1csc(Nc2ccc(S(N)(=O)=O)cc2)n1 (stereo unspecified)	none (no result: Mtb UGM inh, RecA intein inh, Rv3671c protease, Mtb betalactam)
Cc1c(OCc2nn[nH]n2)ccc2c(-c3ccccc3)cc(=O)oc12	none
CCN(CC)Cc1nc2nc(Cl)c(Cl)nc2[nH]1	GDH-TPI counter 37 (no result: Mtb UGM inh, RecA intein inh, Rv3671c protease, Mtb betalactam)
COC(=O)c1cc2cc(OC)ccc2n1C	none (no result: RecA intein inh)
Clc1ccc(CO/N=C(\Cn2ccnc2)c2ccc(Cl)cc2Cl)c(Cl)c1	RecA intein inh 32 (no result: Mtb FBA inh, GDH-TPI counter)
O=C(O)c1ccccc1-c1nc(-c2ccccc2)c(-c2ccccc2)[nH]1	none
COc1ccc(C2=NN(Cc3ccccc3)C3C(=O)NC(=O)C23)cc1 (stereo unspecified)	none
CC1CCN(S(=O)(=O)c2ccc(NN=C(C#N)C#N)cc2)CC1	none (no result: Mtb UGM inh, RecA intein inh, Mtb FBA inh, GDH-TPI counter)
Cc1ccc(CCNc2ccc3ccccc3c2)cn1	RecA intein inh 38
COc1ccc(OC)c(NC(=O)COC(=O)CCCN=C2NS(=O)(=O)c3ccccc32)c1	none (no result: RecA intein inh)
CSc1ccc(/C=C(\NC(=O)c2ccco2)C(=O)N2CCCCC2)cc1	GDH-TPI counter 37.1 (no result: Rv3671c protease)
Cc1ccc2[nH]c(=O)c3cc(C(=O)NCC4CCCO4)sc3c2c1 (stereo unspecified)	none
COc1cc(C(=O)N/N=C/c2cc([N+](=O)[O-])cs2)cc(OC)c1OC	GDH-TPI counter 36
COc1ccc(C(=O)OC(C)CN2CCOCC2)cc1OC (stereo unspecified)	Mtb FBA inh 121.4
NS(=O)(=O)c1cccc(NC(=O)COC(=O)c2ccc(S(=O)(=O)N3CCOCC3)cc2)c1	none (no result: Mtb UGM inh, RecA intein inh, Rv3671c protease, Mtb betalactam)
CC(=O)Nc1ccc(/C=N/NC(=O)c2cccc(S(=O)(=O)N3CCOCC3)c2)cc1	GDH-TPI counter 36
C=CCN(CC=C)Cc1cc(=O)oc2cc(OC)ccc12	none (no result: Mtb UGM inh, RecA intein inh, GDH-TPI counter, Rv3671c protease, Mtb betalactam)
C/C(=N\NC(=O)c1ccccc1)c1ccc(N2CCOCC2)cc1	GDH-TPI counter 31
C[C@@H]1CCC(=O)N(CC[C@H](Sc2ccc(Br)cc2)c2ccccc2)CC1	none (no result: RecA intein inh)
COc1ccc(-c2cc(C)no2)cc1S(=O)(=O)N1CCN(C(=O)c2ccco2)CC1	none
C=C(C)Cn1c2ccc(NC(=O)NCC)cc2c(=O)n1C	Mtb FBA inh active (no result: Mtb UGM inh, RecA intein inh, Rv3671c protease, Mtb betalactam)
COc1ccc(CN2CCC(C)(Oc3ccc(C(C)=O)cc3)C2)c2ccccc12 (stereo unspecified)	none (no result: Mtb UGM inh, RecA intein inh, Rv3671c protease, Mtb betalactam)
Cc1csc(CNc2ncnc3ccc(-c4cccc(Cl)c4)cc23)c1	none (no result: RecA intein inh)
Cc1cccc(NC(=O)C2CCCCN2S(=O)(=O)c2ccccc2)c1C (stereo unspecified)	none (no result: RecA intein inh)
O=C(Cc1cccc(NC(=O)C2CCN(C(=O)C3CCCCC3)CC2)c1)Nc1cccc(C(=O)N2CCCC2)c1	none (no result: RecA intein inh)

Assay outcomes from PubChem BioAssay.
